{"source": "the OligoGym collection"}
{"biological_target": "SSR4", "test": "pooled miR-30 sensor sort-seq; sequence = guide strand", "settings": "shRNA"}
{"sequence": "AAGTAGTAGATCACAAGGCCGA", "sensor-assay potency score (higher = more potent)": -0.597}
{"sequence": "TCGAGTGACAGGGAATTGTTTT", "sensor-assay potency score (higher = more potent)": -0.927}
{"sequence": "TAGTAGGAAGGGGTGATCTGGG", "sensor-assay potency score (higher = more potent)": -0.671}
{"sequence": "TATTCCTCTGAGCCTTCCTGAG", "sensor-assay potency score (higher = more potent)": -1.63}
{"sequence": "AATCTAACCTCATAGGTGCCTG", "sensor-assay potency score (higher = more potent)": -0.709}
{"sequence": "TGACTGTAAACAGAGGCGGGAT", "sensor-assay potency score (higher = more potent)": -0.672}
{"sequence": "TAACCTCATAGGTGCCTGCGTG", "sensor-assay potency score (higher = more potent)": -0.73}
{"sequence": "TCAGAAGTGGTGTAGTAGGAAG", "sensor-assay potency score (higher = more potent)": -1.28}
{"sequence": "TAGATCACAAGGCCGATCGCCG", "sensor-assay potency score (higher = more potent)": -0.829}
{"sequence": "AAGAATCTAACCTCATAGGTGC", "sensor-assay potency score (higher = more potent)": 0.237}
{"biological_target": "SSTR1", "test": "pooled miR-30 sensor sort-seq; sequence = guide strand", "settings": "shRNA"}
{"sequence": "TAAGGTGATCTTGCGCTCCGAG", "sensor-assay potency score (higher = more potent)": 0.115}
{"sequence": "TTCAATAGTGATTTTAACCATT", "sensor-assay potency score (higher = more potent)": -0.629}
{"sequence": "TTTAGGATGTAGATGTTGGTGG", "sensor-assay potency score (higher = more potent)": -0.196}
{"sequence": "TAAACAAGAAAATAACTTCTTA", "sensor-assay potency score (higher = more potent)": -0.323}
{"sequence": "TAGATGACCATAGAGTTCCCAC", "sensor-assay potency score (higher = more potent)": -0.705}
{"sequence": "TTAGATCTTTCTCAAGTCCAAC", "sensor-assay potency score (higher = more potent)": -1.71}
{"sequence": "TATCATTTATGTATTATCCTAA", "sensor-assay potency score (higher = more potent)": -0.0617}
{"sequence": "TTTTGAGATACACTGGAGCAGG", "sensor-assay potency score (higher = more potent)": -0.72}
{"sequence": "TGAGTTGTTAATGAGTTCGTGA", "sensor-assay potency score (higher = more potent)": -0.0506}
{"sequence": "TTGGAAGTCTTCCACACTGTAG", "sensor-assay potency score (higher = more potent)": -0.86}
{"sequence": "TAAATTTGTATCCTCTTAGAAG", "sensor-assay potency score (higher = more potent)": -1.31}
{"sequence": "TTGGTCTTTGAAAACGCGCAGT", "sensor-assay potency score (higher = more potent)": -0.784}
{"biological_target": "SSU72", "test": "pooled miR-30 sensor sort-seq; sequence = guide strand", "settings": "shRNA"}
{"sequence": "TTCTGGAATCTTTCTGGCCGGG", "sensor-assay potency score (higher = more potent)": -0.713}
{"sequence": "TTGTACATCTGGTCATATGTGG", "sensor-assay potency score (higher = more potent)": 0.225}
{"sequence": "TTTCCTAAGAAGATCATTGTAC", "sensor-assay potency score (higher = more potent)": 0.179}
{"sequence": "TCGTTCTCCATGTCTTCCGTGT", "sensor-assay potency score (higher = more potent)": -0.416}
{"sequence": "AAGAAGATCATTGTACATCTGG", "sensor-assay potency score (higher = more potent)": 0.705}
{"sequence": "TCATACACTCTCTCTTCGCAAG", "sensor-assay potency score (higher = more potent)": -1.24}
{"sequence": "ATAAACATTGGGCTTGTCGGGA", "sensor-assay potency score (higher = more potent)": -0.564}
{"sequence": "AACTTTGTAATCAATATCCTGC", "sensor-assay potency score (higher = more potent)": 0.0512}
{"sequence": "TAAACATTGGGCTTGTCGGGAG", "sensor-assay potency score (higher = more potent)": -0.587}
{"sequence": "ATGAACAACAGGAAGCTCCAGA", "sensor-assay potency score (higher = more potent)": -0.247}
{"sequence": "TAGAGTTCTTTGTCTTTCCTAA", "sensor-assay potency score (higher = more potent)": -0.0441}
{"sequence": "TTTGAAATCATAAACATTGGGC", "sensor-assay potency score (higher = more potent)": 0.0382}
{"biological_target": "SSX3", "test": "pooled miR-30 sensor sort-seq; sequence = guide strand", "settings": "shRNA"}
{"sequence": "TTTGTATCTTCTCTGGTATTTG", "sensor-assay potency score (higher = more potent)": -1.22}
{"sequence": "TTGTATCTTCTCTGGTATTTGA", "sensor-assay potency score (higher = more potent)": -1.1}
{"sequence": "TTTCTCCGAGACTTTCATCTTT", "sensor-assay potency score (higher = more potent)": -0.136}
{"sequence": "TATTACGCATGAAAGATGGGAG", "sensor-assay potency score (higher = more potent)": 0.05}
{"sequence": "TTTTGTATCTTCTCTGGTATTT", "sensor-assay potency score (higher = more potent)": -0.981}
{"sequence": "TTTGGGTCCAGATATCATGTTA", "sensor-assay potency score (higher = more potent)": -0.75}
